Inconclusive results are not listed. Where a call stands in place of a potency, no number is given. The source holds several records for some structures; these can differ, active in one and inactive in another. Calls of active or inactive are those of the source. Calls come from the whole dose curve; as a rule, active = well fitted cell-killing curve with a large enough effect in the repeat runs; inconclusive = weak or mixed curves, or effect the other way; inactive = flat fitted curve, though single readings scatter.
Potency is the fitted concentration of half-maximal effect.

The assay in a line: qHTS RealTime-Glo MT Cell Viability Assay in HEK293 cells - 24 hour (AID 1224886). For activity change, negative = cytotoxicity: top concentration of the series differs between compounds. Note: nearly all actives have a fitted effect of over 50% in size. To be noted: RealTime-Glo luminescence; series mostly up to 76.8 µM; activity change, negative = cytotoxicity: at the top concentration. From the text:
National Center for Advancing Translational Sciences [NCATS]
NIH Chemical Genomics Center [NCGC]
U.S. Environmental Protection Agency [EPA]
National Institutes of Environmental Health Sciences [NIEHS]
National Toxicology Program [NTP]
U.S. Food and Drug Administration [FDA]
Measure of cell viability is critical in the cell-base assay. Analysis of cell viability is necessary for the characterization of cell responses to cytotoxic drugs and environmental stress. A RealTime-Glo MT Cell Viability Assay to monitor cell viability in real time of continues cell culture during 40 hours of compound treatment was used to screen Tox21 10K library compounds in Hek293 cells. The RealTime-Glo MT Cell Viability Assay is a nonlytic, homogeneous, bioluminescent method to measure cell viability in real time using a simple, plate-based method. The assay involves adding NanoLuc luciferase and a cell-permeant prosubstrate to cells in culture. Viable cells reduce the proprietary prosubstrate to generate a substrate for NanoLuc luciferase. This substrate diffuses from cells into the surrounding culture medium, where it is rapidly used by the NanoLuc Enzyme to produce a luminescent signal. The signal correlates with the number of viable cells, making the assay well suited for cytotoxicity studies.
Tox21 Assay Protocol Summary:
The mixture of Hek293 cell suspension and reagents were dispensed at 600cells/6 ul/well in 1536-well tissue culture treated black solid bottom plates using a Multidrop dispenser. After the assay plates were incubated at a 37 C/5% CO2 incubator for 5 hours, 23 nL of compounds dissolved in DMSO, positive and negative controls was transferred to the assay plate by a pintool work station. The plates were incubated at 37 C for 40 hours. The luminescence intensity were measured at 0h, 8h, 16h, 24h, 32h and 40h time points using ViewLux plate reader during compound treatment.
A general note: In qHTS, concentration-response curves come from the screen itself.
On to `CCO[Si](CCC#N)(OCC)OCC`, for which the Potency result was “inactive”. On the same count and under the same terms, as for `CCCCCCCCCCCC(=O)OC`, the entry is “inactive”; as for `O=C(O)CCCCCCCCC(=O)O`, “inactive”. As for `CCCCCCC=O`, the “activity change, negative = cytotoxicity” value was 3.88% (inactive).

Regarding `CC1(C)S[C@@H]2[C@H](NC(=O)COc3ccccc3)C(=O)N2[C@H]1C(=O)O`, the Potency result is “inactive”.

Consider `CCCCCCCCCCO`, for which the Potency entry was “inactive”. Still for that read-out and setting: as for `Cc1ccc(C(C)C)c(O)c1`, the entry is “inactive”; as for `CCO[Si](CCCN)(OCC)OCC`, “inactive”; as for `CC(C)OP(=O)(CP(=O)(OC(C)C)OC(C)C)OC(C)C`, “inactive”.

Take `CCOC(=O)c1ccc(N)cc1`: the “activity change, negative = cytotoxicity” value was -13.1% [at 35.3 µM] (inactive). On to `CC(=O)OCCOC(C)=O`, for which the Potency entry is “inactive”.

As to `c1ccc2c(c1)Cc1ccccc1-2`, the Potency entry is “inactive”.

Regarding `O=C(O)c1ccc(S(=O)(=O)N(Cl)Cl)cc1`, the Potency is 49.3 µM (active) and inactive.

Turning to `CC(=O)Oc1ccc(C)cc1`, the Potency entry is “inactive”. `CCc1ccccc1CC`: the Potency entry is “inactive”. As for `CCCCCCCO`, the Potency entry is “inactive”. With `NCCN1CCNCC1`, the Potency entry was “inactive”. As for `O=C1CCCC1`, the Potency entry was “inactive”. Still for that read-out and setting: as for `C=C(C)[C@H]1CC=C(C)C(=O)C1`, the entry is “inactive”. With `CC(C)OC(=O)COc1ccc(Cl)cc1Cl`, the Potency result is “inactive”.

`CC(C)(Oc1ccc(CCNC(=O)c2ccc(Cl)cc2)cc1)C(=O)O`: the Potency entry was “inactive”.

As for `OC1C(O)C(O)C(O)C(O)C1O` (stereo not given), the Potency entry is “inactive”. On to `CC(=O)CC(C)(C)O`, for which the Potency result was “inactive”. For `CCOCC(=O)O`, the Potency result is “inactive”. Still for that read-out and setting: as for `c1ccc(Oc2ccccc2)cc1`, the entry is “inactive”; as for `CCNc1ccccc1`, “inactive”. Turning to `CC(=O)c1ccc(O)cc1`, the Potency result is “inactive”. The same measure, in the same setting: as for `Cc1ccc(S(=O)(=O)N=C=O)cc1`, the entry is “inactive”; as for `CN1C(=O)CC[C@H]1c1cccnc1`, “inactive”.

Take `CCCCCCCCCCN`: the Potency entry was “inactive”. Regarding `CC(C)CC(C)O` (stereo not given), the Potency entry is “inactive”. Still for that read-out and setting: as for `O=[N+]([O-])c1ccc2nc[nH]c2c1`, the entry is “inactive”; as for `COc1ccc(OC)cc1`, “inactive”; as for `C[Si]1(C)O[Si](C)(C)O[Si](C)(C)O[Si](C)(C)O1`, “inactive”.

Turning to `C=C(C)C(=O)OCC(C)C`, the Potency entry is “inactive”. Same read-out and setting: as for `CN(C)c1ccc(O)c2c1C[C@H]1C[C@H]3[C@H](N(C)C)C(=O)C(C(N)=O)=C(O)[C@@]3(O)C(=O)C1=C2O`, the entry is “inactive”; as for `CCOCCOCCOCCO`, “inactive”.

For `COc1ccc(CCC(C)=O)cc1`, the Potency result was “inactive”. For the compound `O=C(O)c1cc2ccccc2cc1O`, the Potency result was “inactive”.

As to `C=CCc1ccc(OC)c(OC)c1`, the Potency result is “inactive”.

The values are drawn from PubChem BioAssay (Tox21).
